# Reference: PubChem BioAssay (Tox21)
# Values joined by “and” are separate entries in the source; they are usually repeats but may differ in a detail not shown here. Equal values may be shown once. Records with an inconclusive call do not appear. Where a call stands in place of a potency, no number is given. More than one record can exist for a structure, and the calls need not agree. Active and inactive are the calls of the source. Calls follow the shape of the dose curve; as a rule, active = well fitted curve in the direction sought with a large enough effect in the repeat runs; inconclusive = weak or mixed curves; inactive = no such curve, though single readings can be large; an effect the other way counts as inactive or inconclusive.
# Assays:
# [1] = qHTS RealTime-Glo MT Cell Viability Assay in HepG2 cells - 40 hour (AID 1224870); also: nearly all actives have a fitted effect of over 50% in size; also: potency is read from the fitted curve at half-maximal effect
# Outline: (§1)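 HepG2 cells (600/well) mixed with RealTime-Glo MT reagent, settled 5 h at 37 C/5% CO2 before compound addition. Nonlytic NanoLuc luminescence from viable-cell prosubstrate reduction read repeatedly during 40 h treatment at 37 C.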
# [2] = A CellTox Green Cytotoxicity Assay to monitor cytotoxicity in HEK293 cells - 40 hour (AID 1224871); also: nearly all actives have a fitted effect of over 45% in size; also: potency is read from the fitted curve at half-maximal effect
# Outline: (§2)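 Fluorescence intensity, read at 0, 8, 16, 24, 32 and 40 h of compound treatment, reflected dye binding to DNA of dead HEK293 cells; compounds (23 nL, DMSO) were added 5 h after plating cells with reagent.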
# [3] = A CellTox Green Cytotoxicity Assay to monitor cytotoxicity in HEK293 cells - 24 hour (AID 1224875); also: series mostly up to about 77 µM; nearly all actives have a fitted effect of over 45% in size
# Outline: as §2
# [4] = A CellTox Green Cytotoxicity Assay to monitor cytotoxicity in HepG2 cells - 16 hour (AID 1224876); also: nearly all actives have a fitted effect of over 45% in size
# Outline: (§3)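 Using 1536-well format, dye-containing HepG2 suspension was seeded, allowed 5 h at 37 C/5% CO2, dosed by pintool with compounds, positive and negative controls, and imaged for fluorescence across 40 h.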
# [5] = qHTS RealTime-Glo MT Cell Viability Assay in HepG2 cells - 32 hour (AID 1224877); also: nearly all actives have a fitted effect of over 55% in size; also: potency is read from the fitted curve at half-maximal effect
# Outline: (§4)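 Cells + NanoLuc/prosubstrate dispensed (600 cells/well) → 5 h at 37 C/5% CO2 → compounds in DMSO transferred → 40 h incubation at 37 C, luminescence read at 0, 8, 16, 24, 32, 40 h.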
# [6] = A CellTox Green Cytotoxicity Assay to monitor cytotoxicity in HepG2 cells - 24 hour (AID 1224878); also: nearly all actives have a fitted effect of over 45% in size; also: potency is read from the fitted curve at half-maximal effect
# Outline: as §3
# [7] = qHTS RealTime-Glo MT Cell Viability Assay in HEK293 cells - 0 hour (AID 1224880); also: nearly all actives have a fitted effect of over 45% in size; also: potency is read from the fitted curve at half-maximal effect
# Outline: (§5)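 Viable HEK293 cells reduce a cell-permeant prosubstrate; the product diffuses out and is consumed by NanoLuc in the medium to give light. Compounds went in after a 5 h incubation and plates were read over the treatment course.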
# [8] = A CellTox Green Cytotoxicity Assay to monitor cytotoxicity in HEK293 cells - 32 hour (AID 1224881); also: nearly all actives have a fitted effect of over 40% in size
# Outline: as §2
# [9] = A CellTox Green Cytotoxicity Assay to monitor cytotoxicity in HepG2 cells - 0 hour (AID 1224882); also: nearly all actives have a fitted effect of over 35% in size
# Outline: as §3
# [10] = A CellTox Green Cytotoxicity Assay to monitor cytotoxicity in HepG2 cells - 32 hour (AID 1224883); also: nearly all actives have a fitted effect of over 50% in size; also: potency is read from the fitted curve at half-maximal effect
# Outline: as §3
# [11] = A CellTox Green Cytotoxicity Assay to monitor cytotoxicity in HEK293 cells - 8 hour (AID 1224884); also: nearly all actives have a fitted effect of over 35% in size
# Outline: as §2
# [12] = qHTS RealTime-Glo MT Cell Viability Assay in HepG2 cells - 16 hour (AID 1224885); also: nearly all actives have a fitted effect of over 50% in size
# Outline: as §4
# [13] = A CellTox Green Cytotoxicity Assay to monitor cytotoxicity in HEK293 cells - 16 hour (AID 1224888); also: nearly all actives have a fitted effect of over 35% in size
# Outline: as §2
# [14] = qHTS RealTime-Glo MT Cell Viability Assay in HepG2 cells - 0 hour (AID 1224889); also: nearly all actives have a fitted effect of over 50% in size; also: potency is read from the fitted curve at half-maximal effect
# Outline: as §4
# [15] = qHTS RealTime-Glo MT Cell Viability Assay in HEK293 cells - 40 hour (AID 1224874); details: RealTime-Glo luminescence; max response: stronger effect = lower value; also: nearly all actives have a fitted effect of over 50% in size; also: potency is read from the fitted curve at half-maximal effect
# Outline: as §5
# [16] = A CellTox Green Cytotoxicity Assay to monitor cytotoxicity in HepG2 cells - 40 hour (AID 1224879); also: nearly all actives have a fitted effect of over 40% in size
# Outline: as §3
# [17] = qHTS RealTime-Glo MT Cell Viability Assay in HEK293 cells - 24 hour (AID 1224886); also: nearly all actives have a fitted effect of over 50% in size; also: potency is read from the fitted curve at half-maximal effect
# Outline: (§6)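 Tox21 10K qHTS, HEK293, 600 cells/well, RealTime-Glo reagent co-dispensed with cells; 5 h preincubation, compound by pintool, 37 C, luminescence at 0–40 h.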
# [18] = qHTS RealTime-Glo MT Cell Viability Assay in HepG2 cells - 8 hour (AID 1224873); also: nearly all actives have a fitted effect of over 55% in size
# Outline: as §1
# [19] = qHTS RealTime-Glo MT Cell Viability Assay in HEK293 cells - 8 hour (AID 1224887)
# Outline: as §5
# [20] = qHTS RealTime-Glo MT Cell Viability Assay in HEK293 cells - 16 hour (AID 1224872)
# Outline: as §6
smiles,measurement,setting,value
O=C(Nc1ccc(Cl)cc1)Nc1ccc(Cl)c(Cl)c1,Potency,[1],inactive
same,Potency,[2],inactive and 8.71 µM (active)
same,Potency,[3],inactive
same,Potency,[4],inactive
same,Potency,[5],inactive
same,Potency,[6],inactive
same,Potency,[7],inactive
same,Potency,[8],inactive
same,Potency,[9],inactive
same,Potency,[10],inactive
same,Potency,[11],inactive
same,Potency,[12],inactive
same,Potency,[13],inactive
same,Potency,[14],inactive
CN(C)C(=N)N=C(N)N,Potency,[1],inactive
same,Potency,[2],inactive
same,max response,[15],2.54% (inactive) and 1.8% (inactive)
same,Potency,[3],inactive
same,Potency,[5],inactive
same,Potency,[16],inactive
same,Potency,[7],inactive
same,Potency,[8],inactive
same,Potency,[9],inactive
same,Potency,[10],inactive
same,Potency,[11],inactive
same,Potency,[12],inactive
same,Potency,[17],inactive
same,Potency,[13],inactive
same,Potency,[14],inactive
C[C@]12CC[C@H]3[C@@H](CCC4=CC(=O)CC[C@@]43C)[C@@H]1CC[C@@H]2C(=O)CO,Potency,[1],inactive
same,Potency,[2],inactive
same,Potency,[15],38.9 µM (active)
same,Potency,[3],inactive
same,Potency,[4],inactive
same,Potency,[5],inactive
same,Potency,[16],inactive
same,Potency,[7],17.4 µM (active)
same,Potency,[8],inactive
same,Potency,[9],inactive
same,Potency,[10],inactive
same,Potency,[11],inactive
same,Potency,[12],inactive
same,Potency,[17],24.5 µM (active)
same,Potency,[13],inactive
same,Potency,[14],4.36 µM (active) and 9.52 µM (active)
CCCCNS(=O)(=O)c1ccccc1,Potency,[1],inactive
same,Potency,[2],inactive
same,Potency,[3],inactive
same,Potency,[4],inactive
same,Potency,[5],inactive
same,Potency,[6],inactive
same,Potency,[16],inactive
same,Potency,[7],inactive
same,Potency,[8],inactive
same,Potency,[9],inactive
same,Potency,[10],inactive
same,Potency,[11],inactive
same,Potency,[12],inactive
same,Potency,[17],inactive and 6.16 µM (active)
same,Potency,[13],inactive
same,Potency,[14],inactive
CCC(C)(O)CCCC(C)C (stereo not given),Potency,[1],inactive
same,Potency,[2],inactive
same,Potency,[18],inactive
same,Potency,[3],inactive
same,Potency,[5],inactive
same,Potency,[16],inactive
same,Potency,[7],inactive
same,Potency,[8],inactive
same,Potency,[9],inactive
same,Potency,[10],inactive
same,Potency,[11],inactive
same,Potency,[12],inactive
same,Potency,[17],inactive
same,Potency,[19],inactive
same,Potency,[13],inactive
same,Potency,[14],inactive
Cc1cccc([N+](=O)[O-])c1C,Potency,[1],inactive
same,Potency,[2],inactive
same,max response,[15],2.52% (inactive) and -15.5% (inactive)
same,Potency,[3],inactive
same,Potency,[4],inactive
same,Potency,[5],inactive
same,Potency,[6],inactive
same,Potency,[16],inactive
same,Potency,[7],inactive
same,Potency,[8],inactive
same,Potency,[9],inactive
same,Potency,[10],inactive
same,Potency,[11],inactive
same,Potency,[12],inactive
same,Potency,[17],inactive
same,Potency,[19],inactive
same,Potency,[13],inactive
same,Potency,[14],inactive
Cc1c(C(N)=O)cc([N+](=O)[O-])cc1[N+](=O)[O-],Potency,[1],inactive
same,Potency,[2],inactive
same,Potency,[18],inactive
same,Potency,[3],inactive
same,Potency,[4],inactive
same,Potency,[5],inactive
same,Potency,[6],inactive
same,Potency,[16],inactive
same,Potency,[7],inactive
same,Potency,[8],inactive
same,Potency,[9],inactive
same,Potency,[10],inactive
same,Potency,[11],inactive
same,Potency,[12],inactive
same,Potency,[17],inactive
same,Potency,[13],inactive
same,Potency,[14],inactive
COc1cccc2c1C(=O)c1c(O)c3c(c(O)c1C2=O)C[C@@](O)(C(=O)CO)C[C@@H]3O[C@H]1C[C@H](N)[C@H](O)[C@H](C)O1,Potency,[1],0.952 µM (active)
same,Potency,[2],inactive
same,Potency,[3],inactive
same,Potency,[5],0.952 µM (active)
same,Potency,[6],inactive and 21.3 µM (active)
same,Potency,[16],inactive
same,Potency,[7],inactive
same,Potency,[8],inactive
same,Potency,[9],inactive
same,Potency,[10],inactive and 21.3 µM (active)
same,Potency,[12],inactive
same,Potency,[17],155 nM (active) and 301 nM (active)
same,Potency,[13],inactive
same,Potency,[14],inactive
O=C(c1ccccc1)c1ccccc1O,Potency,[1],inactive
same,Potency,[20],inactive
same,Potency,[18],inactive
same,Potency,[3],inactive
same,Potency,[4],inactive
same,Potency,[5],inactive
same,Potency,[16],inactive
same,Potency,[7],inactive
same,Potency,[8],inactive
same,Potency,[9],inactive
same,Potency,[10],inactive
same,Potency,[11],inactive
same,Potency,[12],inactive
same,Potency,[17],inactive
same,Potency,[13],inactive
same,Potency,[14],inactive
COc1ccc(OC)c(C(O)CNC(=O)CN)c1 (stereo not given),Potency,[1],inactive
same,Potency,[2],inactive
same,max response,[15],2.49% (inactive) and 0.0352% (inactive)
same,Potency,[3],inactive
same,Potency,[4],inactive
same,Potency,[5],inactive
same,Potency,[6],inactive
same,Potency,[16],inactive
same,Potency,[7],inactive
same,Potency,[8],inactive
same,Potency,[9],inactive
same,Potency,[10],inactive
same,Potency,[11],inactive
same,Potency,[12],inactive
same,Potency,[17],inactive
same,Potency,[19],inactive
same,Potency,[13],inactive
same,Potency,[14],inactive
